Shown are actives, neighbours in structure and some others; about 1.2% of the full set was active somewhere.
RGS4-Gao reg = modulators of RGS4 binding to Galphao, primary screen, biochemical, multiplexed bead flow cytometry; Guanine nucleotide-binding protein G(o) subunit alpha (Homo sapiens), P09471; actives lie on both sides; binding response (% of control), % at 10 µM; hit rate 0.33% among 220,000; AID 1415, 2008; in the data active = binding response below about 49% or above about 150%; inactive = in between;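 note: fluorescent Galphao activated with aluminum fluoride binding bead-coupled RGS4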
RGS16-Gao = modulators of RGS16 binding to Galphao, primary screen, biochemical, human proteins, multiplexed bead flow cytometry; AID 1441, 2008; Regulator of G-protein signaling 16 (Homo sapiens) + Guanine nucleotide-binding protein …; hit rate 0.38% among 220,000; bead-based flow cytometry RGS16-Galphao binding, fluorescence; actives lie on both sides; binding response (% of control), % at 10 µM; call rule not given here;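 note: Galphao activated by GDP with aluminum fluoride before binding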
Target sequence (O15492 whole entry, looked up): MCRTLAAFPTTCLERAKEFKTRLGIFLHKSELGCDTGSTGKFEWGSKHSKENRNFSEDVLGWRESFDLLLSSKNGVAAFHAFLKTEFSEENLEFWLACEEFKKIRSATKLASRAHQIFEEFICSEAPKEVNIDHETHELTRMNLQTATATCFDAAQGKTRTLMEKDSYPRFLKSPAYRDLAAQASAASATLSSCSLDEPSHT
Target sequence (P09471 whole entry, looked up): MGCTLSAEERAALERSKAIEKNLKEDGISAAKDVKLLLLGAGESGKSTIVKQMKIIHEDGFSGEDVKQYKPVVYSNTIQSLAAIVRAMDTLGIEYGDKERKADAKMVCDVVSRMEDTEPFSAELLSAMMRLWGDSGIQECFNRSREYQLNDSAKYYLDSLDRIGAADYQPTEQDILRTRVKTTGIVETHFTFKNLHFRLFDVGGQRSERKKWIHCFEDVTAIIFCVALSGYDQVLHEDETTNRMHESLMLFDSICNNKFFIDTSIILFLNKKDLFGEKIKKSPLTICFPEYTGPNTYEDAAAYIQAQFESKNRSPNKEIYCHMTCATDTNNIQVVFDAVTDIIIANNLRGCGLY
RGS8-Gao reg = RGS8-Galphao binding modulators, primary screen, biochemical, multiplexed bead flow cytometry | Guanine nucleotide-binding protein G(o) subunit alpha (Homo sapiens), P09471 | actives lie on both sides | response (percent of control binding), % at 10 µM | hit rate 0.34% among 220,000 | AID 1423, 2008; in the data active = response below about 60% or above about 140%; inactive = in between;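 note: Galphao activated as the GDP aluminium fluoride complex binding bead-coupled RGS8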
Avidin fluor = green autofluorescence of compounds with avidin beads – biophysical, 488/530 nm, flow cytometry, artefact control, profiling panel; compound fluorescence 488/530 nm; stronger effect = higher value; fluorescence (KMESF) at 10 µM; AID 1775, 2009; hit rate 0.38% among 220,000; in the data active = fluorescence above about 47
RGS7-Gao = RGS7-Galphao binding modulators, primary screen, biochemical, multiplexed bead flow cytometry | binding response (% of control), % at 10 µM | actives lie on both sides | Guanine nucleotide-binding protein G(o) subunit alpha (Homo sapiens), P09471 | hit rate 0.35% among 220,000; in the data active = binding response below about 49% or above about 150%; inconclusive = no clear call, values can overlap the other calls; inactive = in between;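 note: fluorescent Galphao held in activated GDP-AlF4 state binding bead-coupled RGS7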
GSH bead fluor = compound fluorescence on glutathione beads, profiling panel, artefact control, biophysical, 488/530 nm, flow cytometry; fluorescence (KMESF) at 10 µM; hit rate 0.25% among 190,000; GSH beads flow cytometry, compound fluorescence 488/530 nm; stronger effect = higher value; in the data active = fluorescence above about 89;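 note: glutathione beads carrying GST-tagged Bcl family fusion proteins plus one bare bead set; values are compound well signal with DMSO vehicle wells as background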
An asterisk follows results filed as active; ? = inconclusive; · = no result shown.

SMILES	RGS4-Gao reg	RGS16-Gao	RGS8-Gao reg	Avidin fluor	RGS7-Gao	GSH bead fluor
COC(=O)CN(C#N)c1nc(NC(C)C)nc(NC(C)C)n1	100	101	100	11	?	26
Cc1cnc(C(=O)OCC(=O)NC(C)CCc2ccccc2)cn1 (stereo unspecified)	102	115	104	22	101	15
COc1ccc(NC(=O)CSc2ccc(F)cc2)cc1S(=O)(=O)N1CCCCC1	104	102	103	3	106	8
Cc1nc2ccc(NC(=O)N(C)c3ccccc3)cc2s1	101	105	102	3	102	17
CC(C)(C)NC(=O)NC(=O)COC(=O)c1ccco1	102	102	103	8	106	261*
O=C1COc2ccc(C(=O)COC(=O)Cn3cnc4ccccc43)cc2N1	104	107	104	7	107	272*
COC(=O)c1cc2c(ccn2-c2ccc(F)cc2)n1C(C)C	109	102	104	52*	111	10
O=C(CSc1nc2ccc(Cl)cc2[nH]1)NCCc1ccccc1	100	99	101	14	100	5
Brc1ccccc1-c1nnc(CSc2nnc3sc4ccccc4n23)o1	100	103	102	8	99	257*
CCC(C)NC(=O)C1c2cc(OC)c(OC)cc2C(=O)N(C)C1c1ccc(OC)cc1 (stereo unspecified)	99	96	100	34	99	19
CCOC(=O)c1sc(-c2ccc(C(F)(F)F)cc2)nc1O	96	95	100	6	?	·
COc1ccc(Cl)cc1S(=O)(=O)n1cnc2ccccc21	99	106	102	62*	139	15
C=CCc1cccc(/C=N/NC(=O)c2ccccc2OC)c1O	96	96	98	5	97	11
CCCCSc1nc2c(cnn2-c2ccccc2)c(=O)n1N	101	102	101	61*	129	17
Cn1c(=O)n(Cc2ccccc2)c(=O)c2c1nc1n2CCS1	96	102	98	6	100	266*
NCCSc1c(-c2ccccc2)[nH]c2ccccc12	5.5*	-3.3*	13*	-1	-8.4*	17
Cc1nnc(SCc2ccccn2)n(N)c1=O	101	98	100	4	98	10
O=C(Cc1ccccc1)N/N=C/c1cccs1	104	102	103	4	106	25
Cn1c(SCC(=O)N/N=C/C=C/c2ccccc2[N+](=O)[O-])nc2ccccc21	100	97	100	28	101	10
CC(=O)Nc1cccc(NC(=O)C2CC(=O)N(c3ccc(C)cc3)C2)c1 (stereo unspecified)	110	108	107	12	108	23
COc1ccc(/C=C/C(=O)c2ccccc2)cc1COc1ccccc1F	104	107	99	90*	126	11
CCn1c(SCC(=O)C(C)(C)C)nnc1-c1ccccn1	98	103	98	15	101	32
O=C(O)c1ccccc1NS(=O)(=O)c1ccc2c3c(cccc13)C(=O)N2	114	108	104	75*	133	19
CCOc1ccccc1C(=O)NC(CO)C(=O)O (stereo unspecified)	104	106	101	6	102	271*
CCC1(CC)C(=O)N(C)C(=O)NC1=Nc1ccccc1	104	100	99	9	103	273*
COc1cc(C(=O)OCC#N)ccc1OCc1c(C)noc1C	104	100	100	9	?	·
CCOC(=O)C1=NNC2(c3ccc(C)cc3)C(=O)N(c3ccccc3)C(=O)C12 (stereo unspecified)	99	104	103	4	?	·
COc1ccc(Cl)cc1C(=O)NNC(=S)NC(=O)c1cc(-c2ccc(Cl)cc2)nc2ccccc12	11*	19*	37*	6	21*	11
O=C(NCCSc1ccccc1)c1cncc(Br)c1	106	106	101	91*	123	18
